# Rows were chosen to be rich in hits. Some 9.9% of all compounds tested hit in one or more screens of this group.
# KDM4E inh – blocks human JMJD2E demethylase activity | Potency, µM (series often up to 57.1 µM), inactives show at the top dose activity change, negative = inhibition, hits mostly inhibitors | JMJD2E catalytic domain, FDH-coupled NADH fluorescence (FDH is formaldehyde dehydrogenase) | 1.6% of 230,000 active;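 note: 0% = wells with enzyme and -100% = buffer wells without enzyme; nearly all actives have a fitted effect of over 50% in size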
# ALDH1A1 inh – blocks purified human ALDH1A1 activity. Potency, µM (titrated, usually from 75.3 µM), inactives show at the top dose activity, negative = inhibition, actives largely listed as inhibitors. 7.3% of 220,000 active. Purified ALDH1A1, NADH fluorescence, propionaldehyde substrate;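 note: plate controls were no enzyme wells and a reference inhibitor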
# Tau fibril ThT – inhibitors of human tau fibril formation, thioflavin T binding; 2.1% of 270,000 active; recombinant tau K18 P301L, heparin-induced fibrillization, ThT fluorescence; P10636; Potency, µM (highest dose often 57.4 µM), inactives show at the highest dose activity, negative = inhibition, most hits filed as inhibitors; active = well fitted curve in the direction sought with a large enough effect; inconclusive = small, poorly fitted or top-dose-only effect, or another doubt; inactive = no such curve, though single readings can be large; an effect the other way counts as inactive or inconclusive; note: nearly all actives have a fitted effect of over 55% in size
# Target sequence (P10636 561-689 P618L limits assumed): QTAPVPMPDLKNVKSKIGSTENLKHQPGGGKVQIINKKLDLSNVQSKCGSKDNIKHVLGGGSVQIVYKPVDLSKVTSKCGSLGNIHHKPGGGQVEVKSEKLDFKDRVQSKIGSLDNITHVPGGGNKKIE
#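 Tau K18 P301L fragment (15 uM unlabeled plus 0.24 uM Alexa 594-labeled) in 100 mM sodium acetate pH 7 with compound, fibrillization induced by 20 uM heparin for 6 hr at 37 C. Thioflavin T (30 uM) added, fluorescence read after 1 hr (ex 450, em 510 nm).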
# Tau fluor cs – counter-screen for tau fibril formation inhibitors; tau K18 P301L Alexa594 fluorescence, heparin fibrillization; Potency, µM (highest dose often 57.7 µM), inactives show at the highest dose activity change, negative = decrease; 0.93% of 280,000 active; AID 1463; active = well fitted curve in the direction sought with a large enough effect; inconclusive = small, poorly fitted or top-dose-only effect, or another doubt; inactive = no such curve, though single readings can be large; an effect the other way counts as inactive or inconclusive; note: nearly all actives have a fitted effect of over 55% in size
#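 Human tau K18 P301L (15 uM unlabeled, 0.24 uM Alexa 594-labeled) in 100 mM sodium acetate pH 7 with 20 uM heparin, 6 hr at 37 C. ThT 30 uM added, 1 hr ambient; Alexa 594 FP and total fluorescence read at 555/632 nm.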
# Tau fibril FP – tau fibrillization inhibition (FP) | P10636 | K18 P301L tau heparin fibrillization, Alexa594 FP, 6 h | Potency, µM (doses to about 57.7 µM), for the others: at the highest dose activity, negative = inhibition, most hits filed as inhibitors | 0.39% of 280,000 active | AID 1468; active = well fitted curve in the direction sought with a large enough effect; inconclusive = small, poorly fitted or top-dose-only effect, or another doubt; inactive = no such curve, though single readings can be large; an effect the other way counts as inactive or inconclusive; note: nearly all actives have a fitted effect of over 55% in size
#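 Human tau K18 […] P301L fragment, 15 uM unlabeled plus 0.24 uM Alexa 594-labeled tau (final), with compound and 20 uM heparin in 100 mM sodium acetate pH 7; 6 hr at 37 C, then Alexa 594 FP read.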
# HPGD block – HPGD (human) dehydrogenase inhibition | AID 894 | 4.3% of 150,000 active | P15428 | purified HPGD, NADH fluorescence kinetic, PGE2 substrate | Potency, µM, inactives show top-dose activity change, negative = inhibition, most hits filed as inhibitors
# Target sequence (P15428 whole entry, looked up): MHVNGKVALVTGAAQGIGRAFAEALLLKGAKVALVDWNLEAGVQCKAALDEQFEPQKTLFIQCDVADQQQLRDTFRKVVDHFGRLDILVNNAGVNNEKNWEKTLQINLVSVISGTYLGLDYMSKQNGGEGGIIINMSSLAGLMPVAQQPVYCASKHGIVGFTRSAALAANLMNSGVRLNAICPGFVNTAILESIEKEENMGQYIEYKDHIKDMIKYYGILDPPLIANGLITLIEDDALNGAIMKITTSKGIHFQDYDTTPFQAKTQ
#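 20 nM HPGD preincubated 15 min at room temperature with compound in 50 mM Tris-HCl pH 8, 0.01% Tween 20. Started with 1 mM NAD+ and 30 uM prostaglandin E2; NADH fluorescence (360/450 nm) read 5 times over 30-s intervals, last minus first.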
# * = called active by the depositor; ? = inconclusive; . = not tested or not shown; [ ] = dose if it differs, or a comment. Unless noted, calls come from the whole dose curve; as a rule, active = well fitted inhibition curve with a large enough effect (not every such curve was filed as active); inconclusive = small, poorly fitted or top-dose-only effect, or another doubt; inactive = no such curve, though single readings can be large or run the other way. Unless noted, % is set by controls: 0 for no effect and ±100 for the full control effect; potency is the fitted concentration of half-maximal effect.
SMILES,KDM4E inh,ALDH1A1 inh,Tau fibril ThT,Tau fluor cs,Tau fibril FP,HPGD block
Cc1ccc(NC(=O)Nc2nnc(N(CC(C)C)CC(C)C)s2)cc1Cl,.,.,-17%,-6%,-2%,.
O=C1CC(N2CCN(Cc3ccccc3)CC2)C(=O)N1c1ccccc1 (stereo not given),-3%,-14%,-5%,-3%,-4%,-2%
COc1cccc(N2CCN(C(=O)/C=C/c3ccco3)CC2)c1,-6%,?,-14%,-1%,8%,.
O=C(CSc1ncc(-c2ccccc2)[nH]1)Nc1ccc(Cl)cc1,.,.,-9%,14µM*[quencher],-12%,.
Cc1nn(S(=O)(=O)c2ccc(C(C)(C)C)cc2)c(C)c1S(=O)(=O)N1CCC(C)CC1,.,.,3%,-1%,1%,.
Cc1ccc(OCCCCn2ccnc2)c(Cl)c1,2%,8%,-1%,9%,3%,-21%
CC(C)(O)C(=O)N=Nc1c(O)[nH]c2ccccc12,9%,-7%,10%,13%,5%,.
O=C(NCc1ccco1)c1ccc(S(=O)(=O)N2CCCc3ccccc32)cc1,8%,14µM*,7%,-8%,3%,-26%
O=C(Oc1ccccc1)c1ccc2c(c1)C(=O)N(Cc1ccncc1)C2=O,-6%,?,-12%,-21%,12%,.
c1csc(C2=NNC(=NC3CCCCC3)SC2)c1,-7%,?,?,-23%,-6%,.
CCOc1ccc(OCC)c(Nc2ccc3cc(S(=O)(=O)N4CCCC4)ccc3n2)c1,.,.,-6%,?,?,.
O=C(CSc1ccc2c(c1)OCCO2)Nc1ccc(Br)cc1,?,7.1µM*,?,-9%,-11%,.
Cc1nnc(Sc2cc(NCCCO)c([N+](=O)[O-])c3nonc23)s1,-3%,?,6.3µM*,?,-14%,.
C(=C\c1ccccc1)/C=N/Nc1nc2ccccc2s1,?,4%,?,10µM*[quencher],-6%,-8%
Cc1ccc(N=C/C(C(=O)C(F)(F)F)=C(\O)c2ccco2)cc1Cl,?,2.2µM*,?,-22%,-3%,.
COc1ccc(-c2nc(=S)c3ccc4ccccc4c3[nH]2)cc1,-1%,7%,-6%,-17%,-8%,.
O=C(NCCc1ccccc1)C1CCN(C(=O)c2sccc2-n2cccc2)CC1,3%,4µM*,?,-11%,?,-8%
N#CC1=C(SCC(=O)c2cc3ccccc3oc2=O)NC(=O)C(C#N)C12CCCC2 (stereo not given),?,1.1µM*,?,?,1%,?
Cc1nc2ncnn2c(N2CCN(C(=O)Cc3cccs3)CC2)c1C,-6%,7.9µM*,-3%,-2%,4%,-23%
CC(C)Cn1c(/C=N/Nc2nc3ccccc3[nH]2)nc2ccccc21,?,-4%,?,28µM*[quencher],13%,-15%
CSc1ccc(CCNC(=O)C2CCCN(S(=O)(=O)N(C)c3ccc(F)cc3)C2)cc1 (stereo not given),.,.,1%,-7%,-1%,.
O=C(O)C1C2C=CC(O2)C1C(=O)Nc1ccc(S(=O)(=O)N2CCc3ccccc32)cc1 (stereo not given),7%,10µM*,-10%,0%,0%,-22%
CCC(=O)N1CCc2cc(CNS(=O)(=O)c3ccc(CC(C)C)cc3)ccc21,.,.,-6%,-15%,10%,.
COC(=O)/C=C1\SC(=Nc2ccc(OC)cc2)NC1=O,5%,-4%,?,1%,2%,.
O=C(C1CCN(S(=O)(=O)Cc2ccccc2)CC1)N1CCN(c2cccc(C(F)(F)F)c2)CC1,.,.,10%,-4%,-10%,.
CC(=O)Nc1ccc(S(=O)(=O)N(c2cccnc2)S(=O)(=O)c2ccc(NC(C)=O)cc2)cc1,4%,-3%,1%,0%,-3%,11µM*
N#CCc1c(C#N)c(N)nc(Nc2ccccc2)c1C#N,-3%,.,-3%,4%,5%,.
N#Cc1c(NC(=O)COC(=O)c2ccc(S(=O)(=O)N3CCCC3)cc2)sc2c1CCCCC2,-2%,10µM*,-12%,-16%,4%,.
